Targets with a hit are over-represented here; the source holds about 8,800 in all. About 0.5% of all pairs of compound and target were hits. Values without a mark were called inactive.

Among the data in the supplement of paper PMC10849652 are log2 fold change values, retold here.

Holding throughout (assay): log2 fold change, soluble protein after heating vs DMSO (PISA); higher = thermal stabilisation; K562 lysate, 10 uM; active = over 0.2 and 3.5 SD of the protein, either way, in both replicates (recomputed)
Compound in assay [1]: NCC(=O)Nc1ccc(-n2nc(C(F)(F)F)cc2-c2ccc3c(ccc4ccccc43)c2)cc1
A digest of the protocol: (§1)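 K562 pellets were dounce-homogenised in PBS pH 7.4 containing 1 mM MgCl2, and the crude extract, at 1 mg/mL protein, was exposed to 10 μM compound for 30 min. Aliquots were heated for 3 min across 48°C-58°C, pooled, brought to 0.5% NP-40 at 4°C and spun at 21,000xg for 90 min, with the supernatant taken as soluble protein. TMTpro 16plex LC-MS/MS with equalised channel sums quantified that protein. Values are log-two fold changes in thermal stability relative to solvent controls, taken from duplicates.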

Compound in a further assay: O=C(CCCCCCC(=O)Nc1ccccc1)NO [vorinostat]
A digest of the protocol:
as §1

Compound in the next assay: O=C(O)c1ccc2c(c1)nc(Nc1cccc(Cl)c1)c1ccncc12 [silmitasertib]
The essentials:
as §1

Compound in assay [2]: O=C1NC(=O)C(c2cnc3ccccn23)=C1c1cn2c3c(cc(F)cc13)CN(C(=O)N1CCCCC1)CC2
A digest of the protocol:
as §1

Compound in the next assay: c1cn2cc(-c3ccc4cn[nH]c4c3)nc(Nc3ccc(N4CCOCC4)cc3)c2n1 [entospletinib]
The essentials: as §1

Sequence of UniProt Q99081 (Q99081 whole entry, looked up): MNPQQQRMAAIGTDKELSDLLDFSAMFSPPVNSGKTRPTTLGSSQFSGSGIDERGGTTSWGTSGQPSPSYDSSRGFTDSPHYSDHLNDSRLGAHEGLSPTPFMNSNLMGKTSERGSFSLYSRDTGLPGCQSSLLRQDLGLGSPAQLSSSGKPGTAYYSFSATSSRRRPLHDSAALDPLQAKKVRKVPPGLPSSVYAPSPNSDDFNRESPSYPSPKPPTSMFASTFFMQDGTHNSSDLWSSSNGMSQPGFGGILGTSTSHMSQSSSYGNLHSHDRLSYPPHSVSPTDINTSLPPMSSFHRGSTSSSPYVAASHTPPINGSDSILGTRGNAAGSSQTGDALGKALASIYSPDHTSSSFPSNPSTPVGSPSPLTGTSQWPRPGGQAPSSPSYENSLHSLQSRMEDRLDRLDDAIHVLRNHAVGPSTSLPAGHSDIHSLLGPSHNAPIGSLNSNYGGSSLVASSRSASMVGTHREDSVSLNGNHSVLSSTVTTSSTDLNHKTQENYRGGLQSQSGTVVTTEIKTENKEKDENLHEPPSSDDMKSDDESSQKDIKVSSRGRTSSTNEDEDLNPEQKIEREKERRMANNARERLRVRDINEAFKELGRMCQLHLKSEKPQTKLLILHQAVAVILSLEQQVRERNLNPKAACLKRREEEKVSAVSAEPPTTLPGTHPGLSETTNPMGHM
Sequence of UniProt Q8NBN3 (Q8NBN3 whole entry, looked up): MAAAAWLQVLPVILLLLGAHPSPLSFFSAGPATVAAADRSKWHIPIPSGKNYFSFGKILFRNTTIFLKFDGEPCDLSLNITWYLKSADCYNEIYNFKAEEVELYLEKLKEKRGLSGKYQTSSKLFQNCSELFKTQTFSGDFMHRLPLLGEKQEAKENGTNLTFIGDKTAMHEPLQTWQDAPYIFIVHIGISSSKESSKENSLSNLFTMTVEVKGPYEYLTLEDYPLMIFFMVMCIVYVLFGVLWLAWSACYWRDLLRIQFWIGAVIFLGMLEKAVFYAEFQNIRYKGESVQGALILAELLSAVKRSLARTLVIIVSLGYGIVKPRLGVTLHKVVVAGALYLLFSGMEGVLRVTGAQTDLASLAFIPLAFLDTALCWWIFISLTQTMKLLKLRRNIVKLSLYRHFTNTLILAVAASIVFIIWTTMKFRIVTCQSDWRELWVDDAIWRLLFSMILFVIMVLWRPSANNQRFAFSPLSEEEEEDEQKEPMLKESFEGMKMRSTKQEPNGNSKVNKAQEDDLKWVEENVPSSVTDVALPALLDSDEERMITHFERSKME
Sequence of UniProt O95071 (O95071 whole entry, looked up): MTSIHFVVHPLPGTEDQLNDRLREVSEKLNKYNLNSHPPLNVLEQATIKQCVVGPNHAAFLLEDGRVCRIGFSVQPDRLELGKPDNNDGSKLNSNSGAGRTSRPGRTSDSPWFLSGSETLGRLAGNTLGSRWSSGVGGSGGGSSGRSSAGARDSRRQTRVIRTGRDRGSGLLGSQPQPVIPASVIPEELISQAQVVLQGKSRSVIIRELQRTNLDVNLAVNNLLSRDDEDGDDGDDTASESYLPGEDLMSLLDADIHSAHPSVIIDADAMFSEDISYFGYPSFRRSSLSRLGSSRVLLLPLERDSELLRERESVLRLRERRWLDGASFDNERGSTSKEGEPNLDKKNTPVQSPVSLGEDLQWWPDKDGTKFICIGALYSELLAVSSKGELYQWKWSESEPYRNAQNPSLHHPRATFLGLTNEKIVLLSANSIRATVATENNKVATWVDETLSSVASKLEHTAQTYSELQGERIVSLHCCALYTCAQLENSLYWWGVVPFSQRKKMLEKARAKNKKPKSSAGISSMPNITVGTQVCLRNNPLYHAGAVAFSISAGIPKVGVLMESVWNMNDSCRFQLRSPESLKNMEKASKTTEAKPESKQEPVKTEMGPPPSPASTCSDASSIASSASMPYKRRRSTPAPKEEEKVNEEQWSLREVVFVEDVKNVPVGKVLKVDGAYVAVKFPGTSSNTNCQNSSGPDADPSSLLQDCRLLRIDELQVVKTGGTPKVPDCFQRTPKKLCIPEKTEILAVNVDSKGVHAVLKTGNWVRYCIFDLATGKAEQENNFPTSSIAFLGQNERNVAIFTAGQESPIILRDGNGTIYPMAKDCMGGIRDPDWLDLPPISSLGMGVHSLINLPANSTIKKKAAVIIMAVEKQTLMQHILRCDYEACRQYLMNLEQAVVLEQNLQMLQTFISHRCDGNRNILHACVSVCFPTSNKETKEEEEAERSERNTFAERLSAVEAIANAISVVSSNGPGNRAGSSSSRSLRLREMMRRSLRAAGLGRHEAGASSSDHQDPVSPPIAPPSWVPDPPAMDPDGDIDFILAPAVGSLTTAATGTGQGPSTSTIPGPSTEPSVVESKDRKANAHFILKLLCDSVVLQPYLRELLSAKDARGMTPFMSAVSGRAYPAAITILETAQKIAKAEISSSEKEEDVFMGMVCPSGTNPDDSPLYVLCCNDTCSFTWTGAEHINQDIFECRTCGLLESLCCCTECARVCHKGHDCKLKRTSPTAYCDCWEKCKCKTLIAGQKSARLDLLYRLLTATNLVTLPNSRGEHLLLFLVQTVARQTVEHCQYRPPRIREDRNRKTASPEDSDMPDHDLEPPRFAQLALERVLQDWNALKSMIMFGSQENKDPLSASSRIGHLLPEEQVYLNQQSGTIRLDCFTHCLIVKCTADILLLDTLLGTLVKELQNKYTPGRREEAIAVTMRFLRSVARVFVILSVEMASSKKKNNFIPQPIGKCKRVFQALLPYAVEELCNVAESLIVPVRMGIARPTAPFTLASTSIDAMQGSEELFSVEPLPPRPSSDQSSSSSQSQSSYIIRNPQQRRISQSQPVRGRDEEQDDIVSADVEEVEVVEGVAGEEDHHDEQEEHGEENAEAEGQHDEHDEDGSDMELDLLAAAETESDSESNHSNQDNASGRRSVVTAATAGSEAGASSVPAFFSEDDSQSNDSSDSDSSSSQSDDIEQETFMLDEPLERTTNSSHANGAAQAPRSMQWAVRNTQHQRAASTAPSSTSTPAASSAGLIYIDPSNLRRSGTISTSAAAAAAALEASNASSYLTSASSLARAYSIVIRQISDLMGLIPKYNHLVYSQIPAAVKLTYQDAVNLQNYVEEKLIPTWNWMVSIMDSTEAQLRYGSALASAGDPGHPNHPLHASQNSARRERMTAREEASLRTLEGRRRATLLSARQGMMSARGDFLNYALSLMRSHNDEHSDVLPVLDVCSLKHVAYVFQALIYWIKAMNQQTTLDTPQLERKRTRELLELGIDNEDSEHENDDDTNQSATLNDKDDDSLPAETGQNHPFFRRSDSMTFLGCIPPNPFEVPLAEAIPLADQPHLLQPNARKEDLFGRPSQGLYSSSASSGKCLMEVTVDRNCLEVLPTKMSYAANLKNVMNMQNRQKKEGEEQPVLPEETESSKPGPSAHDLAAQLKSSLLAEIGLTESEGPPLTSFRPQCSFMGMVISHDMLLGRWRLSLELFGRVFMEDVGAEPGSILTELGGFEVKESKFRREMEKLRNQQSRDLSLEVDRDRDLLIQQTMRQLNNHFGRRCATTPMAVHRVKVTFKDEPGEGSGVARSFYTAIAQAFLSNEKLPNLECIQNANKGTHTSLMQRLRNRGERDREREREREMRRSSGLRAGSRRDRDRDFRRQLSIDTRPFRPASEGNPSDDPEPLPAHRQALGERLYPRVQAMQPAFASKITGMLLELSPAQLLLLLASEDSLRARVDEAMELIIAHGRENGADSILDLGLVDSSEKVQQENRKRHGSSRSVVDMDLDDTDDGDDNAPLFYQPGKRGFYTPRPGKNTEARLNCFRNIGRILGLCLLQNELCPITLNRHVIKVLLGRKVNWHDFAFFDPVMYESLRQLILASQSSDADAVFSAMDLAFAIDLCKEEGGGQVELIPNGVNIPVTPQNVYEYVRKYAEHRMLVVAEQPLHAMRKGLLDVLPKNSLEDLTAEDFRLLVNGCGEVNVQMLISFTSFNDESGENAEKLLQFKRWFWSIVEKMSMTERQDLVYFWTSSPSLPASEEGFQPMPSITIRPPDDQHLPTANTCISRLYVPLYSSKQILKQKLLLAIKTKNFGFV
Sequence of UniProt Q15813 (Q15813 whole entry, looked up): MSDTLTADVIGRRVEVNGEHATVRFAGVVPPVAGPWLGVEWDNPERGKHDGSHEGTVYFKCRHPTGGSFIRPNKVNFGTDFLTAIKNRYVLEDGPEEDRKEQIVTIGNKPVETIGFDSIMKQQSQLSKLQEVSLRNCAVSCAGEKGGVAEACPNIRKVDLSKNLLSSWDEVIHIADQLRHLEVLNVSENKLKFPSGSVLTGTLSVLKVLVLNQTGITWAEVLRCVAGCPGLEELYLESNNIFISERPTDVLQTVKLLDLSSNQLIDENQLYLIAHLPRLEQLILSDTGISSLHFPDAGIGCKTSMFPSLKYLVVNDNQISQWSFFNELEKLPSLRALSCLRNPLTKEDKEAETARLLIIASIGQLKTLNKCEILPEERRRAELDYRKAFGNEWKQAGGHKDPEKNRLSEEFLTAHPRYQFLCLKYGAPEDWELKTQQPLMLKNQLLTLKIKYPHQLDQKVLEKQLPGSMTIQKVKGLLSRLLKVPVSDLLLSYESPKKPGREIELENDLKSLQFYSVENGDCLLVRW

For TBCE (UniProt Q15813), the log2 fold change in assay [1] was -0.029; with vorinostat it was -0.27 (active); with silmitasertib, 0.018; in assay [2], -0.025; with entospletinib, 0.021.
In the same order, the values of TMEM87A (UniProt Q8NBN3) are 0.001, 0.074, 0.007, -0.013 and 0.029.
For TCF12 isoform 3 (UniProt Q99081), the log2 fold change in assay [1] was -0.016; with vorinostat, -0.263 (active); in the assay with silmitasertib, -0.024; in assay [2], -0.004; in the assay with entospletinib, 0.006.
For UBR5 (UniProt O95071) the same measures were 0.009, -0.234 (active), 0.011, -0.011 and -0.006.
